# Some of the results follow. Calls of active or inactive are those of the source. Rule as the data show it, unless noted: active = activity above about 50%; inactive = the rest.
# Tests used:
# [1] = NFkB reporter suppression in cystic fibrosis bronchial cells – cell-based, uHTS hits, panel, cytotoxicity readout, dose response (AID 624344); conditions: CF bronchial epithelial cells, PAF-induced NFkB reporter inhibition, with PAF, run 1; at 79 µM (top of the series)
# [2] = as above; conditions: CF bronchial epithelial cells, PAF-induced NFkB reporter inhibition, with PAF, run 2; at 79 µM (top of the series)
# [3] = biological target: PEG-3 (UniProt Q6IN02); assay: inhibition of PEG-3 promoter-driven reporter – cell-based, HeLa, luciferase, CREF/GAPDH counter-screen panel, dose response (AID 624167); conditions: HeLa PEG-Prom luciferase reporter, overnight, CREF/GAPDH counter-screens; run 1, dose range 1, at 100 µM (top of the series)
# Chain of PEG-3 (Q6IN02 whole entry, looked up): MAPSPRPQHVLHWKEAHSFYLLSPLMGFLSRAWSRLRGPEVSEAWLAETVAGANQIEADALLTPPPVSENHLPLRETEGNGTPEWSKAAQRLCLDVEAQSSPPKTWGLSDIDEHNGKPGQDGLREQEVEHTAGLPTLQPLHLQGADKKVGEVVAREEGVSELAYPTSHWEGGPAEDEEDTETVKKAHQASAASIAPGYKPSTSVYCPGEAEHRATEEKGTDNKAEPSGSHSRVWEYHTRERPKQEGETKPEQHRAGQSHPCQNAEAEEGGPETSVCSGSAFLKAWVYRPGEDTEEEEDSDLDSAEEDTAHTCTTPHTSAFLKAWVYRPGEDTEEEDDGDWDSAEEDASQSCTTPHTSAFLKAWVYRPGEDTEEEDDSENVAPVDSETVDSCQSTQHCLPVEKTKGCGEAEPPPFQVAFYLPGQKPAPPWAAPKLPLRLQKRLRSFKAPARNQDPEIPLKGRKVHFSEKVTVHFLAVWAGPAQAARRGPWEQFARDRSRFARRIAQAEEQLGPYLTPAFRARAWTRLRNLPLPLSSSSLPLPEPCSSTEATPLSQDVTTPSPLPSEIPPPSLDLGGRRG
# [4] = biological target: PEG-3 (UniProt Q6IN02); assay: as above; conditions: HeLa PEG-Prom luciferase reporter, overnight, CREF/GAPDH counter-screens; run 2, dose range 1, at 100 µM (top of the series)
# [5] = biological target: Tumor necrosis factor receptor superfamily member 10B (Homo sapiens) (UniProt O14763); assay: viability loss of caspase-8 NB7 cells with TRAIL – with/without TRAIL, luminescence panel, confirmation (AID 651596); conditions: NB7 neuroblastoma + caspase-8, TRAIL sensitization, NB7 Caspase-8, with TRAIL, mean of runs, at 10 µM, stronger effect = higher value
# Chain of Tumor necrosis factor receptor superfamily member 10B (Homo sapiens) (O14763 whole entry, looked up): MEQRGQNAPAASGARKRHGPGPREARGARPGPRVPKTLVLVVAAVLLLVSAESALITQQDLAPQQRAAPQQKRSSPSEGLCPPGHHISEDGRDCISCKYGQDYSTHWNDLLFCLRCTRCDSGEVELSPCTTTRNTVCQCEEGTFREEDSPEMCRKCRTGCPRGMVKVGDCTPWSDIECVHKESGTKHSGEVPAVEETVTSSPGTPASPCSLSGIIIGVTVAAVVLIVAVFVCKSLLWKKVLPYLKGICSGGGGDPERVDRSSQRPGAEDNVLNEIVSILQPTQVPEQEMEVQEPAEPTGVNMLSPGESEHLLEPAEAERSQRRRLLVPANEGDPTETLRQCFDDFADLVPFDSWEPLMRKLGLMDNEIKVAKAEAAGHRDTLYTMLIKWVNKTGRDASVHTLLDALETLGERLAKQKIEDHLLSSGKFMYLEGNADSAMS
# [6] = as above; conditions: NB7 neuroblastoma + caspase-8, without TRAIL, NB7 Caspase-8, without TRAIL, mean of runs, at 10 µM
# [7] = system: Rat fibroblasts (CREF); assay: inhibition of PEG-3 promoter-driven reporter – cell-based, HeLa, luciferase, CREF/GAPDH counter-screen panel, dose response (AID 624167); conditions: CREF/GAPDH counter-screens; run 1, dose range 1, at 100 µM (top of the series)
# [8] = system: Rat fibroblasts (CREF); assay: as above; conditions: CREF/GAPDH counter-screens; run 2, dose range 1, at 100 µM (top of the series)
# [9] = HIF-2a driven luciferase blockers, single dose – luminescence, 786-0 RCC cells, confirmation (AID 651580;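 active = mean inhibition across four replicates of at least 40 percent at the single tested concentration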); conditions: HIF-2a luciferase reporter luminescence, overnight, at 18.8 µM, stronger effect = higher value
# [10] = HIF-1a luciferase reporter signal reduction – MiaPaCa-2 cells, single concentration, counter-screen for HIF-2a inhibitor project, confirmation (AID 651589;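 active = mean inhibition of the reporter signal across four replicates at the single tested dose of 50% or more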); conditions: MiaPaCa-2 HIF-1a luciferase reporter, desferoxamine, overnight; at 18.8 µM; stronger effect = higher value
compound,measurement,setting,value
COc1cc2c(c(OC)c1OC)-c1ccc(O)cc1C(NC(C)=O)CC2 (centres undefined),inhibition,[1],-101%
same,inhibition,[2],0.843%
CCN(CC)C(=O)c1ccc(NC(=O)Nc2ccccc2F)cc1,inhibition,[3],82.1%
same,inhibition,[4],93.2%
same,activity,[5],69.6%
same,activity,[6],63.9%
O=C1NC2C(=CC(O)C(O)C2O)c2cc3c(c(O)c21)OCO3 (centres undefined),inhibition,[3],99.4%
same,inhibition,[4],94.9%
CC[C@@H](O)C[C@H]1CCC[C@@]2(C[C@@H]3OC(=O)/C=C/[C@@](C)(O)[C@@H](O)[C@H](C)[C@@H](O)[C@H](OC4CCC(N(C)C)C(C)O4)[C@@H](O)[C@](C)(O)CCCCC/C=C/[C@@H]4CC(C)(C)O[C@@]4(O)C[C@H](O2)[C@H]3C)O1 (some centres undefined),inhibition,[3],98.9%
same,inhibition,[4],98.9%
Cc1cccc(C)c1-n1nnnc1C(c1ccccc1OC(F)(F)F)N1CCC(n2c(=O)[nH]c3ccccc32)CC1 (centres undefined),inhibition,[3],49.4%
same,inhibition,[4],42%
CCOC(=O)c1c(-n2c(C)cc(C=C3C(=O)NC(=S)NC3=O)c2C)sc2c1CCCC2,inhibition,[3],96.7%
same,inhibition,[4],101%
same,inhibition,[7],95.9%
same,inhibition,[8],97.3%
Cc1ccccc1CN1Cc2cnnn2-c2ccccc2C1C#N (centres undefined),inhibition,[3],99.2%
same,inhibition,[4],98.3%
same,activity,[5],37.7%
same,activity,[6],78.2%
C=C1C(C)C2C(Cc3ccccc3)NC(=O)C23OC(=O)/C=C/C(O)CCCC(C)C/C=C/C3C1O (centres undefined),inhibition,[1],104%
same,inhibition,[2],103%
Cc1c(C(=O)c2cccc3ccccc23)c2cccc3c2n1[C@H](CN1CCOCC1)CO3,inhibition,[1],104%
same,inhibition,[2],112%
CC(=O)OCC12CC(OC(=O)CC(C)C)C(C)=CC1OC1C(O)C(OC(C)=O)C2(C)C12CO2 (centres undefined),activity,[5],93%
same,activity,[6],97.6%
COc1cc2c(c(OC)c1O)-c1ccc(OC)c(=O)cc1C(NC(=O)C(F)(F)F)CC2 (centres undefined),inhibition,[1],-39.2%
same,inhibition,[2],24.5%
N#CC1c2ccccc2-n2nncc2CN1Cc1cc(Cl)cc(Cl)c1 (centres undefined),inhibition,[1],91.8%
same,inhibition,[2],95.5%
same,activity,[5],55.8%
same,activity,[6],86.4%
O=c1[nH]c2ccccc2n1C1CCN(C(c2cccc3ccccc23)c2nnnn2Cc2ccccc2)CC1 (centres undefined),inhibition,[1],103%
same,inhibition,[2],101%
C=C1C(=O)OC2CC3(C)OC3CCC(C)=CC(OC(C)=O)C12 (centres undefined),inhibition,[1],93.9%
same,inhibition,[2],99.9%
CNC(=O)Oc1ccc(-c2cn3cc(C)ccc3n2)cc1,activity,[5],95.7%
same,activity,[6],95.5%
NC(=Nc1ccccc1)NN=Cc1c[nH]c2ccccc12,inhibition,[1],94.3%
same,inhibition,[2],116%
COc1ccc(C[C@H]2NC[C@H](O)[C@H]2OC(C)=O)cc1,inhibition,[1],114%
same,inhibition,[2],106%
CCOC(=O)C(=CNc1ccc(C(O)(C(=O)OCC)C(F)(F)F)cc1C)C(=O)OCC (centres undefined),activity,[5],-5.97%
same,activity,[6],6.08%
COc1ccc(-n2nnnc2C(c2cccc(OC)c2OC)N2CCC(n3c(=O)[nH]c4ccccc43)CC2)cc1 (centres undefined),inhibition,[1],99.3%
same,inhibition,[2],97.4%
COc1ccc(C(c2nnnn2-c2ccc(OC)cc2)N2CCC(n3c(=O)[nH]c4ccccc43)CC2)cc1 (centres undefined),inhibition,[1],98.8%
same,inhibition,[2],103%
COc1ccc2c(c1)[nH]c1c(C)nccc12,inhibition,[1],113%
same,inhibition,[2],97.6%
Cc1cccc(C)c1-n1nnnc1C(CCc1ccccc1)N1CCC(n2c(=O)[nH]c3ccccc32)CC1 (centres undefined),activity,[5],90.2%
same,activity,[6],82%
CCCCCCCCCCCCCCCC[N+](C)(C)C,activity,[5],96.8%
same,activity,[6],96.8%
C[C@H]1C[C@@H](C)C(=O)[C@@H]([C@H](O)CC2CC(=O)NC(=O)C2)C1,inhibition,[1],107%
same,inhibition,[2],113%
ClCCN(CCCl)c1ccc(-n2cnc3c(Cl)ncnc32)cc1,activity,[5],96.3%
same,activity,[6],98.2%
NC(=O)c1c(Br)n(C2OC(CO)C(O)C2O)c2ncnc(N)c12 (centres undefined),inhibition,[1],106%
same,inhibition,[2],116%
CC(=O)c1c(C)n(C2CCCCC2)c2ccc(O)cc12,inhibition,[1],95.6%
same,inhibition,[2],102%
COc1ccc(-n2nnnc2C(CCSC)N2CCC(n3c(=O)[nH]c4ccccc43)CC2)cc1 (centres undefined),inhibition,[1],97.9%
same,inhibition,[2],108%
COc1ccc(-n2nnnc2C(c2cccs2)N2CCC(n3c(=O)[nH]c4ccccc43)CC2)cc1 (centres undefined),inhibition,[1],102%
same,inhibition,[2],102%
CCCCn1nnnc1C(CCc1ccccc1)N1CCC(n2c(=O)[nH]c3ccccc32)CC1 (centres undefined),inhibition,[1],89.5%
same,inhibition,[2],93%
COc1cc(C2c3cc4c(c(O)c3CC3COC(=O)C32)OCO4)cc(OC)c1OC (centres undefined),inhibition,[1],110%
same,inhibition,[2],85%
COc1ccc(-n2nnnc2C(CCc2ccccc2)N2CCC(n3c(=O)[nH]c4ccccc43)CC2)cc1 (centres undefined),inhibition,[1],103%
same,inhibition,[2],101%
same,activity,[5],91.1%
same,activity,[6],88.8%
CNC(=O)Oc1cccc(-c2cn3cc(Cl)ccc3n2)c1,activity,[5],86.8%
same,activity,[6],83%
C[C@H]1CCCC(=O)CCC/C=C/c2cc(O)cc(O)c2C(=O)O1,inhibition,[1],102%
same,inhibition,[2],114%
C=CC[C@@H](CC/C=C/C=C/CC/C=C\[C@@H]1CSC([C@@H]2C[C@@H]2C)=N1)OC,inhibition,[1],91.9%
same,inhibition,[2],64.9%
COc1ccc(Oc2cc(NC(=O)c3nn(C)cc3[N+](=O)[O-])cc([N+](=O)[O-])c2)cc1,inhibition,[1],113%
same,inhibition,[2],101%
same,activity,[5],94.2%
same,activity,[6],97.4%
CCC(C)(O)C(=O)OC1C(=O)OC2CC3C(C)=CC(=O)C(O)C3(C)C3C4(O)OCC23C1C(C)C4O (centres undefined),inhibition,[9],55.2% (active)
same,inhibition,[10],101% (active)
O=c1[nH]c2ccccc2n1C1CCN(C(c2cc3ccccc3o2)c2nnnn2-c2ccc3c(c2)OCCO3)CC1 (centres undefined),inhibition,[1],103%
same,inhibition,[2],104%
same,activity,[5],81.4%
same,activity,[6],83.5%
CCOC(=O)[C@]12Cc3c(cc(OC)c(OC)c3OC)[C@H]1N(C1CCCCC1)C(=O)c1ccccc12,activity,[5],95.8%
same,activity,[6],98%
COc1cc(C2c3cc4c(cc3CC3COC(=O)C32)OCO4)cc(OC)c1O (centres undefined),inhibition,[1],-31.2%
same,inhibition,[2],-1.25%
CCOC(=O)[C@]12Cc3ccccc3[C@H]1N(C1CCCCC1)C(=O)c1cc(OC)ccc12,inhibition,[9],93.2% (active)
same,inhibition,[10],106% (active)
same,activity,[5],85.5%
same,activity,[6],88%
COC1C(O)C(C)OC(OC2CCC3(C=O)C(CCC4C3CCC3(C)C(C5=CC(=O)OC5)CCC43O)C2)C1O (centres undefined),inhibition,[9],40% (inactive)
same,inhibition,[10],105% (active)
same,activity,[5],85.2%
same,activity,[6],91.8%
CCOC(=O)[C@]12Cc3ccc(C)cc3[C@H]1N(C1CCCCC1)C(=O)c1ccccc12,activity,[5],90.7%
same,activity,[6],90.5%
O=[N+]([O-])c1ccc(Cl)c([N+](=O)[O-])c1,activity,[5],-3.27%
same,activity,[6],54.8%
Cc1ccc(-c2cc(-c3ccccc3)cc(-c3ccccc3)[n+]2-c2ccccc2)cc1,activity,[5],96.6%
same,activity,[6],87.8%
CCC(C)C1NC(=O)C(NC(=O)C(CC(C)C)N(C)C(=O)C2CCCN2C(=O)C(C)O)C(C)OC(=O)C(Cc2ccc(OC)cc2)N(C)C(=O)C2CCCN2C(=O)C(CC(C)C)NC(=O)[C@H](C)C(=O)[C@H](C(C)C)OC(=O)CC1O (some centres undefined),activity,[5],96.9%
same,activity,[6],98.2%
CN(C)C(=O)O/N=C(\N)COc1ccc(C(C)(C)C)cc1,activity,[5],96.8%
same,activity,[6],98.2%
COC(=O)C12OCC34C(CC5C(C)=C(O)C(=O)CC5(C)C3C(O)C1O)OC(=O)C(OC(=O)/C=C(\C)C(C)C)C24 (centres undefined),activity,[5],94.8%
same,activity,[6],97.5%
CCOC(=O)[C@]12Cc3cc(OC)ccc3[C@H]1N(C1CCCCC1)C(=O)c1cc(OC)ccc12,activity,[5],57.6%
same,activity,[6],75.7%
CCOC(=O)[C@]12Cc3cc(Cl)ccc3[C@H]1N(Cc1ccccc1)C(=O)c1cc(OC)ccc12,activity,[5],91.9%
same,activity,[6],97.9%
CC1=CC2OC3CC4OC(=O)C=CC=CC(=O)OCCC(C)C(O)C(=O)OCC2(CC1)C4(C)C31CO1 (centres undefined),activity,[5],75.6%
same,activity,[6],80.9%
C[C@@H]1O[C@@H](O[C@@H]2C=C3CC[C@@H]4C(CC[C@]5(C)[C@@H](c6ccc(=O)oc6)CC[C@]45O)[C@@]3(C)CC2)[C@H](O)[C@H](O)[C@H]1O (some centres undefined),activity,[5],82.4%
same,activity,[6],91.5%
CCOC(=O)[C@]12Cc3cc(C)ccc3[C@H]1N(C(C)C)C(=O)c1ccccc12,activity,[5],44.4%
same,activity,[6],63.6%

# Source: PubChem BioAssay
